An excerpt weighted towards active compounds, which were near 0.58% of everything screened.
Cathepsin G inh = inhibitors of human cathepsin G | AID 581 | purified enzyme, AMC-tetrapeptide fluorescence, pooled mixtures | 0.2% of 62,000 active | inhibition, % at 5 µM (by protocol);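 active = inhibition above 20% in each of the two mixture wells holding the compound; inactive = inhibition of 20% or less in either well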;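 also: 0% = enzyme control without mixture and 100% = blank lacking enzyme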
C1s inh = human complement C1s inhibition; P09871; purified C1s, fluorogenic AMC substrate, pooled mixtures; mean inhibition % of two 10-compound mixtures (active compounds read high), % at 5 µM (by protocol); 0.16% of 62,000 active;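 active = inhibition above 20% in each of the two 10-compound mixture wells holding the compound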;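 also: 0% = enzyme wells lacking compound mixture and 100% = no-enzyme blank wells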
CatB block = inhibitors of human cathepsin B; P07858; purified cathepsin B, fluorogenic substrate, fluorescence; inhibition, %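 (tested at 10 µM)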; 0.1% of 63,000 active; in the data active = inhibition above about 21%;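 also: 0% = enzyme with no compound and 100% = no enzyme blank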
CatS block = human cathepsin S inhibition. P25774. recombinant cathepsin S, AMC dipeptide fluorescence, pooled mixtures. inhibition, %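 (tested at 5 µM per compound within 10-compound mixtures)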. 0.06% of 62,000 active; in the data active = inhibition above about 32%, passing the limit was not always enough;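 also: 0% = enzyme without compound and 100% = blank without enzyme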
CatB mix inh = inhibitors of human cathepsin B in compound mixtures; P07858; Purified cathepsin B, AMC dipeptide fluorescence; inhibition, %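 (ten-compound pools at 5 µM per compound and 50 µM total)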; 0.06% of 62,000 active; AID 488; in the data active = inhibition above about 22%, passing the limit was not always enough;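 also: 0% = enzyme without compound and 100% = no enzyme blank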
CatL block = blocks human cathepsin L protease activity. 0.17% of 58,000 active. purified cathepsin L, fluorogenic substrate, fluorescence. P07711. inhibition, %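 (tested at 10 µM)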; in the data active = inhibition above about 45%;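 also: 0% = enzyme with no compound and 100% = no enzyme blank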
The depositor's hits bear a star; . = no result shown.

SMILES	Cathepsin G inh	C1s inh	CatB block	CatS block	CatB mix inh	CatL block
COC(=O)c1ccc2c(c1)NC(=O)C(N1CCCC1)S2 (configuration not stated)	9.2	-14.2	5.5	5.2	1.7	63.0*
O=C(NCc1cccs1)c1cc(-c2cccs2)on1	34.0*	12.2	2.5	0.7	-0.2	6.6
Cc1ccc(Cn2ccc(NC(=O)c3c(-c4ccccc4Cl)noc3C)n2)cc1	17.0	18.3	-0.9	6.2	-2.9	10.1
O=c1c(-c2ccco2)[n+]([O-])c2ccccc2n1OCc1ccccn1	19.9	28.9*	-0.5	13.9	6.6	8.9
CCS(=O)(=O)c1ccc(NC(=O)c2ccccc2Cl)c(O)c1	-4.4	-96.7	0.0	-15.1	-12.3	6.3
Cn1c(C(=O)NCCN2CCCCCC2)cc2c(=O)n(C)c3ccccc3c21	5.8	10.3	1.3	69.5*	-0.5	16.0
Cc1ccc(OCC(=O)Nc2ccc(N3CCOCC3)cc2)cc1	44.9	60.0*	3.1	-5.2	2.5	5.2
COc1cccc(Cn2c(-c3nonc3N)nc3ccccc32)c1	-0.7	-1.1	39.1*	-0.7	15.5	50.2*
CC(=O)c1c(OC(=O)c2ccco2)c2ccccc2n1C	18.1	41.0*	3.7	5.3	5.4	16.6
Nc1nonc1-c1nc2ccccc2n1Cc1ccc(Cl)cc1	7.9	12.8	7.5	-2.4	21.8	29.5
Cn1c(C(=O)NCCCN2CCOCC2)cc2c(=O)n(C)c3ccccc3c21	-2.5	-2.9	-4.8	47.3*	1.9	10.4
CCOc1ccccc1NC(=O)CCC(=O)O	15.3	39.9	0.8	-4.5	10.4	-0.1

Assay outcomes deposited in PubChem BioAssay by PCMD.
